# According to the supplement of paper PMC8728848:
# Shown is part of a subset that was picked to be rich in the strongest signals.
# B1: Fm1D (Escherichia coli) (protein)
# chain: FSCNVDGGSSIGAGTTSVYVNLDPVIQPGQNLVVDLSQHISCWNDYGGWYDTDHINLVQGSAFAGSLQSYKGSLYWNNVTYPFPLTTNTNVLDIGDKTPMPLPLKLYITPVGAAGGVVIKAGEVIARIHMYKIATLGSGNPRNFTWNIISNNSVVMPTHHHHHH
# Legend:
# Assay in all cases: glycan array binding signal (z-score within array); higher = stronger binding
# Conditions in all cases: glycan notation: IUPAC condensed, linker removed
# [1] = molecular target: Fuc(a1-2)Gal(b1-3)GalNAc(b1-4)[Neu5Ac(a2-3)]Gal(b1-4)Glc
# Procedure, shortened: (§1)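 From the Consortium for Functional Glycomics database, 3228 arrays were curated, keeping only those whose protein sequence was available. Binding is given as a within-array Z-score averaged across arrays sharing a protein sequence and across linkers. Negative Z-scores can be read as non-binding.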
# [2] = molecular target: Fuc(a1-2)Gal(b1-4)GlcNAc(b1-3)Gal(b1-4)GlcNAc(b1-3)Gal(b1-4)GlcNAc
# Procedure, shortened: as §1
# [3] = molecular target: Fuc(a1-2)Gal(b1-4)[Fuc(a1-3)]GlcNAc(b1-3)[Neu5Ac(a2-6)Gal(b1-4)GlcNAc(b1-6)]Gal(b1-4)Glc
# Procedure, shortened: as §1
# Fuc(a1-2)Gal6S(b1-4)Glc = molecular target: Fuc(a1-2)Gal6S(b1-4)Glc
# Procedure, shortened: as §1
# [4] = molecular target: Fuc(a1-2)Gal6S(b1-4)Glc6S
# Procedure, shortened: as §1
# [5] = molecular target: Fuc(a1-2)[Gal(a1-3)]Gal(b1-4)GlcNAc(b1-2)Man(a1-3)[Fuc(a1-2)[Gal(a1-3)]Gal(b1-4)GlcNAc(b1-2)Man(a1-6)]Man(b1-4)GlcNAc(b1-4)GlcNAc
# Procedure, shortened: as §1
# [6] = molecular target: Fuc(a1-2)[Gal(a1-3)]Gal(b1-4)GlcNAc(b1-2)Man(a1-3)[Fuc(a1-2)[Gal(a1-3)]Gal(b1-4)GlcNAc(b1-2)Man(a1-6)]Man(b1-4)GlcNAc(b1-4)[Fuc(a1-6)]GlcNAc
# Procedure, shortened: as §1
# [7] = molecular target: Fuc(a1-2)[GalNAc(a1-3)]Gal(b1-3)GlcNAc
# Procedure, shortened: as §1
# [8] = molecular target: Fuc(a1-3)[Gal(b1-4)]GlcNAc(b1-6)GalNAc
# Procedure, shortened: as §1
# Gal(a1-3)Gal = molecular target: Gal(a1-3)Gal
# Procedure, shortened: as §1
# [9] = molecular target: Gal(a1-3)[Gal(a1-4)]Gal(b1-4)GlcNAc
# Procedure, shortened: as §1
# Gal(b1-3)GalNAc = molecular target: Gal(b1-3)GalNAc
# Procedure, shortened: as §1
# [10] = molecular target: Gal(b1-3)GlcNAc(b1-6)GalNAc
# Procedure, shortened: as §1
# [11] = molecular target: Gal(b1-3)GlcNAc(b1-6)[Gal(b1-3)]GalNAc
# Procedure, shortened: as §1
# [12] = molecular target: Gal(b1-3)[GlcNAc(b1-6)]GalNAc
# Procedure, shortened: as §1
# [13] = molecular target: Gal(b1-3)[Neu5Ac(a2-6)]GalNAc
# Procedure, shortened: as §1
# [14] = molecular target: Gal(b1-4)GlcNAc(b1-2)Man(a1-6)[Man(a1-3)]Man(b1-4)GlcNAc(b1-4)GlcNAc
# Procedure, shortened: as §1
# [15] = molecular target: Gal(b1-4)GlcNAc(b1-2)[Gal(b1-4)GlcNAc(b1-4)]Man(a1-3)[GlcNAc(b1-4)][Gal(b1-4)GlcNAc(b1-2)Man(a1-6)]Man(b1-4)GlcNAc(b1-4)GlcNAc
# Procedure, shortened: as §1
# [16] = molecular target: Gal(b1-4)GlcNAc(b1-2)[Gal(b1-4)GlcNAc(b1-6)]Man(a1-6)[GlcNAc(b1-4)][Gal(b1-4)GlcNAc(b1-2)Man(a1-3)]Man(b1-4)GlcNAc(b1-4)GlcNAc
# Procedure, shortened: as §1
# [17] = molecular target: Gal(b1-4)GlcNAc(b1-3)Gal(b1-4)GlcNAc(b1-2)Man(a1-3)[Gal(b1-4)GlcNAc(b1-3)Gal(b1-4)GlcNAc(b1-2)Man(a1-6)]Man(b1-4)GlcNAc(b1-4)GlcNAc
# Procedure, shortened: as §1
# [18] = molecular target: Gal(b1-4)GlcNAc(b1-3)Gal(b1-4)GlcNAc(b1-6)[Gal(b1-3)]GalNAc
# Procedure, shortened: as §1
# [19] = molecular target: Gal(b1-4)GlcNAc(b1-6)[Gal(b1-3)]GalNAc
# Procedure, shortened: as §1
# Gal3S(b1-3)GlcNAc = molecular target: Gal3S(b1-3)GlcNAc
# Procedure, shortened: as §1
# GlcA(b1-3)Gal = molecular target: GlcA(b1-3)Gal
# Procedure, shortened: as §1
# [20] = molecular target: GlcNAc(b1-2)[GlcNAc(b1-4)]Man(a1-3)[GlcNAc(b1-4)][GlcNAc(b1-2)[GlcNAc(b1-6)]Man(a1-6)]Man(b1-4)GlcNAc(b1-4)[Fuc(a1-6)]GlcNAc
# Procedure, shortened: as §1
# [21] = molecular target: GlcNAc(b1-3)Gal(b1-4)GlcNAc(b1-6)[Gal(b1-3)]GalNAc
# Procedure, shortened: as §1
# [22] = molecular target: GlcNAc(b1-6)Gal(b1-4)GlcNAc
# Procedure, shortened: as §1
# Kdn(a2-3)Gal(b1-3)GalNAc = molecular target: Kdn(a2-3)Gal(b1-3)GalNAc
# Procedure, shortened: as §1
# [23] = molecular target: Neu5Ac(a2-3)Gal(b1-3)GalNAc6S
# Procedure, shortened: as §1
# [24] = molecular target: Neu5Ac(a2-3)Gal(b1-4)GlcNAc(b1-3)Gal(b1-4)GlcNAc(b1-6)[Gal(b1-3)]GalNAc
# Procedure, shortened: as §1
# [25] = molecular target: Neu5Ac(a2-3)Gal(b1-4)GlcNAc(b1-6)[Gal(b1-3)]GalNAc
# Procedure, shortened: as §1
# [26] = molecular target: Neu5Ac(a2-3)Gal(b1-4)[Fuc(a1-3)]GlcNAc(b1-3)Gal(b1-4)GlcNAc
# Procedure, shortened: as §1
# [27] = molecular target: Neu5Ac(a2-6)Gal(b1-4)GlcNAc(b1-2)[Neu5Ac(a2-6)Gal(b1-4)GlcNAc(b1-4)]Man(a1-3)[GlcNAc(b1-4)][Neu5Ac(a2-6)Gal(b1-4)GlcNAc(b1-2)[Neu5Ac(a2-6)Gal(b1-4)GlcNAc(b1-6)]Man(a1-6)]Man(b1-4)GlcNAc(b1-4)GlcNAc
# Procedure, shortened: as §1
# [28] = molecular target: Neu5Ac(a2-6)Gal(b1-4)GlcNAc(b1-3)Gal(b1-4)GlcNAc(b1-3)Gal(b1-4)GlcNAc
# Procedure, shortened: as §1
# [29] = molecular target: Neu5Ac(a2-6)Gal(b1-4)GlcNAc(b1-3)Gal(b1-4)GlcNAc(b1-6)[Gal(b1-3)]GalNAc
# Procedure, shortened: as §1
# [30] = molecular target: Neu5Ac(a2-6)Gal(b1-4)GlcNAc(b1-6)[Gal(b1-3)]GalNAc
# Procedure, shortened: as §1
# [31] = molecular target: Neu5Ac(a2-6)GalNAc(b1-4)GlcNAc
# Procedure, shortened: as §1
# [32] = molecular target: Neu5Ac(a2-8)Neu5Ac(a2-8)Neu5Ac(a2-3)[GalNAc(b1-4)]Gal(b1-4)Glc
# Procedure, shortened: as §1
# [33] = molecular target: Neu5Gc(b2-6)Gal(b1-4)GlcNAc
# Procedure, shortened: as §1
binder,measurement,setting,value
B1,glycan array binding signal (z-score),[1],-0.146
same,glycan array binding signal (z-score),[2],-0.144
same,glycan array binding signal (z-score),[3],-0.143
same,glycan array binding signal (z-score),Fuc(a1-2)Gal6S(b1-4)Glc,-0.149
same,glycan array binding signal (z-score),[4],-0.14
same,glycan array binding signal (z-score),[5],-0.142
same,glycan array binding signal (z-score),[6],-0.143
same,glycan array binding signal (z-score),[7],-0.146
same,glycan array binding signal (z-score),[8],-0.139
same,glycan array binding signal (z-score),Gal(a1-3)Gal,-0.142
same,glycan array binding signal (z-score),[9],-0.125
same,glycan array binding signal (z-score),Gal(b1-3)GalNAc,2.2
same,glycan array binding signal (z-score),[10],-0.12
same,glycan array binding signal (z-score),[11],3.7
same,glycan array binding signal (z-score),[12],4.94
same,glycan array binding signal (z-score),[13],3.04
same,glycan array binding signal (z-score),[14],-0.144
same,glycan array binding signal (z-score),[15],-0.147
same,glycan array binding signal (z-score),[16],-0.151
same,glycan array binding signal (z-score),[17],-0.138
same,glycan array binding signal (z-score),[18],3.82
same,glycan array binding signal (z-score),[19],10.7
same,glycan array binding signal (z-score),Gal3S(b1-3)GlcNAc,-0.132
same,glycan array binding signal (z-score),GlcA(b1-3)Gal,-0.143
same,glycan array binding signal (z-score),[20],-0.144
same,glycan array binding signal (z-score),[21],4.57
same,glycan array binding signal (z-score),[22],-0.134
same,glycan array binding signal (z-score),Kdn(a2-3)Gal(b1-3)GalNAc,-0.14
same,glycan array binding signal (z-score),[23],-0.141
same,glycan array binding signal (z-score),[24],1.11
same,glycan array binding signal (z-score),[25],5.29
same,glycan array binding signal (z-score),[26],-0.14
same,glycan array binding signal (z-score),[27],-0.142
same,glycan array binding signal (z-score),[28],-0.146
same,glycan array binding signal (z-score),[29],11.5
same,glycan array binding signal (z-score),[30],3.09
same,glycan array binding signal (z-score),[31],-0.144
same,glycan array binding signal (z-score),[32],-0.152
same,glycan array binding signal (z-score),[33],-0.143
